Reference: PubChem BioAssay (NCI)
This is part of a sample that, as a whole, favours compounds with a hit. Of some 79,000 tested, about 15% had one in any assay. Values without a mark were called inactive. Calls of active or inactive are those of the source. No stated cut-off is given here; in the data, active means growth inhibition above about 70%; inactive means the rest.

Assays:
[1] = NCI Yeast Anticancer Drug Screen. Data for the rad50 strain (AID 155);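 further: 0% = growth of vehicle-only cultures of the same strain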; details: S. cerevisiae rad50 strain growth inhibition, hits give high values
Outline: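 Readout: growth inhibition relative to vehicle-treated cultures. Compound exposure was carried out in a genetically defined yeast strain deficient in DNA damage repair.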

[2] = NCI Yeast Anticancer Drug Screen. Data for the mec2-1 strain (AID 157); details: S. cerevisiae mec2-1 strain, hits give high values
Outline: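 Strain: mec2-1 (DNA repair/cell cycle alteration). Compound exposure, then growth measured; inhibition expressed relative to vehicle.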

[3] = NCI Yeast Anticancer Drug Screen. Data for the sgs1 mgt1 strain (AID 161);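 further: 0% = growth of cultures given vehicle only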; details: S. cerevisiae sgs1 mgt1 strain, hits give high values
Outline: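 Genetically altered yeast, compound exposure, growth inhibition relative to vehicle.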

[4] = NCI Yeast Anticancer Drug Screen. Data for the cln2 rad14 strain (AID 165);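 further: 0% = growth equal to vehicle treated cultures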; details: S. cerevisiae cln2 rad14 strain, hits give high values
Outline: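 Compounds are applied to the cln2 rad14 yeast strain, and growth is then compared with that of vehicle-treated cultures to give inhibition.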

[5] = NCI Yeast Anticancer Drug Screen. Data for the bub3 strain (AID 167); details: S. cerevisiae bub3 mutant strain, hits give high values
Outline: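 Readout: yeast growth inhibition, expressed relative to vehicle-only wells. The test organism is a mutant strain from a panel with lesions in DNA repair or checkpoint genes.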

[6] = NCI Yeast Anticancer Drug Screen. Data for the mlh1 rad18 strain (AID 175); details: S. cerevisiae mlh1 rad18 strain growth inhibition, hits give high values
Outline: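 Read-out is yeast growth inhibition, calculated against vehicle-only controls. The compound was applied to a strain engineered with DNA damage repair alterations.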

[7] = at 5.0 µM (retest, dose inferred, filed as 0.5)
[8] = at 50.0 µM (retest, dose inferred, filed as 5.0)

| SMILES | growth inhibition [1, 7] | growth inhibition [1, 8] | growth inhibition ([1]; at 50.0 µM) | growth inhibition [2, 7] | growth inhibition [2, 8] | growth inhibition ([2]; at 50.0 µM) | growth inhibition [3, 7] | growth inhibition [3, 8] | growth inhibition ([3]; at 50.0 µM) | growth inhibition [4, 7] | growth inhibition [4, 8] | growth inhibition ([4]; at 50.0 µM) | growth inhibition [5, 7] | growth inhibition [5, 8] | growth inhibition ([5]; at 50.0 µM) | growth inhibition [6, 7] | growth inhibition [6, 8] | growth inhibition ([6]; at 50.0 µM) |
| --- | --- | --- | --- | --- | --- | --- | --- | --- | --- | --- | --- | --- | --- | --- | --- | --- | --- | --- |
| C=CCOCCC=O | 7% | 38% | 45.4% | 3% | 5% | 14.2% | 2% | 4% | 36% | 4% | 2% | -20.4% | 4% | -3% | 47.7% | 4% | 11% | 54.6% |
| CCOc1ccc(C=Nc2ccc(/C=C(\C)C(=O)OCCC(C)C)cc2)cc1 | 50% | 98% (active) | 97.6% (active) | 72% (active) | 99% (active) | 98.2% (active) | 85% (active) | 99% (active) | 97.5% (active) | 94% (active) | 98% (active) | 97.2% (active) | 86% (active) | 97% (active) | 82.2% (active) | 92% (active) | 99% (active) | 98% (active) |
| CC(O)(c1ccccc1)c1ccccc1S(=O)(=O)Nc1ccccc1 (stereo not given) | -7% | 99% (active) | 99.2% (active) | 6% | 91% (active) | 98.8% (active) | -4% | 99% (active) | 98.5% (active) | 12% | 33% | 98.5% (active) | -5% | 46% | 98.9% (active) | -2% | 98% (active) | 98.4% (active) |
| CC(C)SC(=S)Nc1ccc(Cl)c([N+](=O)[O-])c1 | 25% | 99% (active) | 99.3% (active) | 15% | 99% (active) | 99.6% (active) | 18% | 100% (active) | 99.5% (active) | 2% | 99% (active) | 99.2% (active) | 12% | 99% (active) | 99.5% (active) | 30% | 99% (active) | 99.4% (active) |
| C=CCOC(=O)CC(OC(C)=O)C(CC)CC(C)C (stereo not given) | 0% | 26% | 24.4% | -1% | 12% | 19.1% | -6% | 3% | 18.3% | 2% | 20% | 80.7% (active) | 3% | 15% | 40.3% | 0% | 12% | 27.9% |
| N#Cc1c([N+](=O)[O-])cc(C(F)(F)F)cc1[N+](=O)[O-] | 92% (active) | 99% (active) | 99.5% (active) | 63% | 100% (active) | 99.6% (active) | 68% | 100% (active) | 99.5% (active) | 82% (active) | 99% (active) | 99.2% (active) | 92% (active) | 100% (active) | 99% (active) | 92% (active) | 99% (active) | 99.3% (active) |
| CC(=O)OCCCCCCCCCCCCCCO | -1% | 98% (active) | 50% | 0% | 99% (active) | -15.1% | -4% | 99% (active) | -1.2% | -3% | 98% (active) | -33.1% | 1% | 99% (active) | 43% | -2% | 98% (active) | 4.25% |
| O=S1(=O)C(C(O)(c2ccccc2)c2ccccc2)CCCN1c1ccccc1 (stereo not given) | 4% | 32% | 76.5% (active) | -8% | 0% | 31.4% | -1% | 16% | 70.5% (active) | 1% | -19% | 12.2% | 0% | 3% | 21.4% | -2% | -87% | 25.4% |
| O=C(/C=N/O)Nc1ccc(Cl)c(I)c1 | -32% | 83% (active) | 85.2% (active) | -15% | 87% (active) | 86.5% (active) | -17% | 85% (active) | 80.2% (active) | 5% | 88% (active) | 81.9% (active) | -9% | 93% (active) | 86.8% (active) | -24% | 92% (active) | 84.6% (active) |
| Clc1cc2ccccc2c2ccccc12 | 0% | 62% | 84.6% (active) | -3% | 21% | 10.8% | -3% | 32% | 75.2% (active) | -3% | 6% | -51.7% | -2% | 64% | 77.3% (active) | -1% | 84% (active) | 93.2% (active) |
| COc1cc(C(=O)[O][Sn]([c]2ccccc2)([c]2ccccc2)[c]2ccccc2)cc(OC)c1OC | 100% (active) | 99% (active) | 98.6% (active) | 100% (active) | 100% (active) | 99.2% (active) | 99% (active) | 99% (active) | 98.5% (active) | 99% (active) | 99% (active) | 89.2% (active) | 99% (active) | 99% (active) | 97% (active) | 99% (active) | 99% (active) | 98.3% (active) |
| Oc1ccc(C(O)(c2ccccc2)c2ccccc2)c2ccccc12 | 45% | 94% (active) | 98.2% (active) | 12% | 98% (active) | 97.9% (active) | 59% | 93% (active) | 98.5% (active) | 28% | 67% | 97.2% (active) | 7% | 43% | 98% (active) | 20% | 96% (active) | 97.5% (active) |
| Cc1ccc2c(c1)C1(SC(C)C(=O)N1c1ccc(Cl)cc1)C(=O)N2CN1CCOCC1 (stereo not given) | 5% | 98% (active) | 18.6% | -4% | 97% (active) | 5.5% | -3% | 95% (active) | 0.4% | -4% | 92% (active) | -17.3% | 11% | 97% (active) | 16% | 11% | 98% (active) | 29.9% |
| CCOc1ccc2nc([NH-])sc2c1.CCOc1ccc2nc([NH-])sc2c1.[Cl][Pt+2][Cl] | -1% | -1% | 26.4% | -1% | 4% | 35.5% | -1% | 15% | 47.8% | -2% | -7% | 17.9% | -2% | -6% | -4.85% | -2% | 3% | 62.1% |
| Cc1c(O)ccc(C(=O)CCl)c1O | -147% | 38% | 58.8% | -44% | 5% | 61.6% | -53% | 42% | 60.4% | -55% | -11% | 12.9% | -69% | -3% | 41.4% | -111% | 33% | 68.3% |
| CN(C)S(=O)(=O)c1cc(Cl)ccc1NN | -114% | -20% | 59.6% | -44% | -41% | 36.9% | -56% | -21% | 44% | -41% | -22% | 19.2% | -71% | -14% | 78.4% (active) | -119% | -32% | 48.6% |
| OCc1c2c(cc3c1CC1(C3)Cc3cc4c(c(CO)c3C1)CCC4)CCC2 | 30% | 94% (active) | 8.5% | 19% | 97% (active) | 24.3% | 22% | 98% (active) | 27.1% | 10% | 97% (active) | 46.4% | 18% | 97% (active) | 52.8% | 27% | 94% (active) | 27.4% |
| CCCCCC[C@@H](O)C/C=C\CCCCCCCC(=O)OCCCC | -2% | -7% | 23.6% | -4% | -7% | 26.1% | -1% | -5% | 23.6% | -3% | -8% | 75.8% (active) | -6% | -7% | 24.6% | 0% | 1% | 23.9% |
| CCCCCCc1c(Cl)nc(Cl)nc1Cl | -1% | 56% | 65.8% | 1% | 43% | 26.2% | -6% | 41% | 63.5% | 0% | 15% | -46.6% | -1% | 33% | 25.1% | -2% | 66% | 87.2% (active) |
| COc1ccc(OC)c(C[P+](c2ccccc2)(c2ccccc2)c2ccccc2)c1 | 97% (active) | 96% (active) | 98.7% (active) | 97% (active) | 99% (active) | 98.9% (active) | 97% (active) | 99% (active) | 98.5% (active) | 92% (active) | 99% (active) | 98.8% (active) | 96% (active) | 99% (active) | 99% (active) | 98% (active) | 99% (active) | 99% (active) |
